This is a sample that favours compounds with a hit; in the whole collection about 6.9% have one here.
GRIN3A LBD mod: modulators (binders) of human NR3A ligand-binding domain; NR3A LBD differential scanning fluorimetry, Tm shift; 0% = protein alone, 100% = glycine-bound protein; Tm shift relative to glycine control, % at 25 µM; 340,000 compounds, 2.5% hits;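 active = melting temperature shift of at least 10% of the positive control shift, at one fixed dose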
Mdm2-MdmX inh: disrupts the human Mdm2-MdmX interaction; O15151+Q00987; SaOS-2 split-luciferase Mdm2/MdmX complementation, luminescence; inhibition, % at 8 µM; 330,000 compounds, 3% hits;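 active = inhibition of at least 50% at 8 µM in the primary screen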
Target sequence (O15151 whole entry, looked up): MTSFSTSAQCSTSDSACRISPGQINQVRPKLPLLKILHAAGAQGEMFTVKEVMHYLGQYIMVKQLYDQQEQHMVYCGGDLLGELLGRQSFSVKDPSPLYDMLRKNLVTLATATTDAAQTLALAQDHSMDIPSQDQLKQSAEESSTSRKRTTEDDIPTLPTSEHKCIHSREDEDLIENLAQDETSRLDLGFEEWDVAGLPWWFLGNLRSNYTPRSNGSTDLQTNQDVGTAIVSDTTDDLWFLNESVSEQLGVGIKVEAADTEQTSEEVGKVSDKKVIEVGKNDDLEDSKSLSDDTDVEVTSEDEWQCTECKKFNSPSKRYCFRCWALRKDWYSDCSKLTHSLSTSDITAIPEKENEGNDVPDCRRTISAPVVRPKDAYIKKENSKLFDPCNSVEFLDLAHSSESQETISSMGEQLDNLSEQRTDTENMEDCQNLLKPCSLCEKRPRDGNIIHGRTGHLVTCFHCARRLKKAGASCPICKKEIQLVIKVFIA
Target sequence (Q00987 whole entry, looked up): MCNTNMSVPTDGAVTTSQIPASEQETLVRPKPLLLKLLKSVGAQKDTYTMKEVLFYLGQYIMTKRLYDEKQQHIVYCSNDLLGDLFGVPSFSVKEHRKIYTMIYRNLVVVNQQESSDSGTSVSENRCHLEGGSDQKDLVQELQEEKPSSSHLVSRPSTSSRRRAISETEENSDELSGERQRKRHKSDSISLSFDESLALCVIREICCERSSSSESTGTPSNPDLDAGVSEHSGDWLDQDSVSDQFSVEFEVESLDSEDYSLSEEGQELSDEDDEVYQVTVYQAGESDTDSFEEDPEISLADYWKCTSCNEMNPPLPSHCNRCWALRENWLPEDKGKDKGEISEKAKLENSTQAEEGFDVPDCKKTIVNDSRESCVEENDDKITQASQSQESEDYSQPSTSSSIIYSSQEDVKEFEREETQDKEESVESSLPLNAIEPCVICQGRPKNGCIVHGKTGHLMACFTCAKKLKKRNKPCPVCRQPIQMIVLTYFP
SKKanGAS inh: blocks kanamycin growth of S. pyogenes SKKanGAS strain; BacTiter-Glo, 6 h; 300,000 compounds, 1.3% hits; inhibition, % at 7.5 µM;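 active = mean replicate score, as percent of positive control median, at least 50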;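 also: strain carries kanamycin resistance gene driven by streptokinase promoter and grows in 40 µg/ml kanamycin; loss of luminescence reflects streptokinase promoter inhibition or plain growth inhibition; 0% = median of DMSO wells and 100% = positive control at its reference dose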
MPTP block: permeability transition pore inhibition. inhibition, % at 10 µM. 360,000 compounds, 1.4% hits. AID 602449. isolated mouse mitochondria, Ca2+ swelling absorbance, 30 min;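 active = inhibition of 50% or more, scaled per plate between neutral and stimulator controls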;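 also: 0% = DMSO wells given calcium and 100% = 1 mM EGTA wells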
CSC inhib: cancer stem cell inhibition | cancer stem cell-like cells viability, luminescence | inhibition, % at 7.5 µM | 300,000 compounds, 1.1% hits | AID 2717; in the data active = inhibition above about 75%; tested in HMLE shEcad cells
Beta cell apopt: blocks beta cell apoptosis; 300,000 compounds, 0.8% hits; protection from apoptosis, % (no concentration beside the values); AID 435005; INS-1E cytokine-induced death, ATP luminescence, 48 h; percent of positive-control rescue, neutral wells zero;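 active = Every replicate reaches about 75%, or at least half do and their mean reaches it too, limit read from the data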;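 also: 0% = cytokine-treated negative control wells and 100% = positive control rescue; higher means more ATP so stronger rescue from cytokine killing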
Mdm2 MdmX conf: human Mdm2/MdmX binding inhibition, confirmed; inhibition, % at 8 µM; luminescent assay; shares compounds with Mdm2-MdmX inh; 10,000 compounds, 55% hits; AID 489028; in the data active = inhibition above about 40%
FLuc counter: full-length luciferase inhibition in Mdm2/MdmX counter-screen. SaOS-2 full-length luciferase counterscreen, luminescence. shares compounds with Mdm2-MdmX inh. AID 504607. 6,200 compounds, 77% hits. inhibition, % at 8 µM;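 active = mean inhibition at 8 µM reaching about 37%, which flags the compound as non-specific, limit read from the data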;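 also: p53-null SaOS-2 cells with luciferase driven by a doxycycline-inducible promoter; compound on cells about two nights before reading with doxycycline added after day one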
Starred values were filed as active, the others as inactive; x = not tested or not shown.

SMILES | GRIN3A LBD mod | Mdm2-MdmX inh | SKKanGAS inh | MPTP block | CSC inhib | Beta cell apopt | Mdm2 MdmX conf | FLuc counter
C=C1C(O)[C@@H]2O[C@]3(CC[C@H](/C=C/C(C)[C@@H]4CC(C)=CC5(O[C@H](C[C@@](C)(O)C(=O)O)CCC5O)O4)O3)CC[C@H]2O[C@@H]1C(O)CC(C)[C@H]1OC2(CCCCO2)CCC1C (some centres not stated) | 13* | 98* | x | x | x | 85* | 100* | 0
COc1ccc(/C=C/C(=O)c2c(O)n(CCC3=CCCCC3)c(=O)[nH]c2=O)cc1OC | 0 | 69* | 20 | -4 | 7 | -5 | 34 | x
O=C(Nc1ccccc1Cl)OC1CN2CCC1CC2 (configuration not stated) | 2 | -25 | 4 | 0 | -13 | x | x | x
O=C1NC(=O)C(Cc2ccccc2)(Cc2ccccc2)C(=O)N1 | -4 | x | x | -2 | x | x | x | x
CN1CCC(=O)N(CCN=[N+]=[N-])CC1 | 1 | 5 | 4 | 0 | 2 | -4 | x | x
CCCCn1c(=O)c(C(=O)NCc2ccc(Cl)cc2)c(O)c2ccccc21 | 0 | 52* | 25 | 4 | 76* | x | 14 | x
CCCCCC(=O)N[C@@H](c1ccccc1)[C@@H](O)C(=O)O[C@H]1C[C@@]2(O)[C@@H](OC(=O)c3ccccc3)C3[C@](C)(C(=O)[C@H](O)C(=C1C)C2(C)C)[C@@H](OC1OCC(O)C(O)C1O)C[C@H]1OC[C@@]31OC(C)=O (some centres not stated) | -2 | 57* | 5 | -2 | 47 | 7 | 60* | 52*
CCCCN=C[C@]12CCC(O)CC1(O)CCC1[C@@H]2CC[C@]2(C)[C@H](C3C=CC(=O)O3)CCC12O (some centres not stated) | -1 | 59* | -3 | 0 | 99* | -10 | 70* | 50*
CC(C)(O)/C=C/C(=O)[C@](C)(O)C1[C@H](O)C[C@@]2(C)C3CC=C4C(C[C@H](O)[C@@H](O)C4(C)C)[C@]3(C)C(=O)C[C@]12C (some centres not stated) | 1 | 98* | x | 0 | 53 | 52 | 94* | 7
Cc1ccccc1N1CCN(Cc2ccc3c(c2)OCO3)CC1 | -1 | 12 | 8 | 0 | 15 | -1 | x | x
CCCCCn1c(=O)c(C(=O)NCc2ccncc2)c(O)c2ccccc21 | 1 | 51* | 78* | 2 | 23 | 16 | 13 | x
CC(C)(C)C(=O)c1cn(Cc2ccccc2)c2ccccc12 | 0 | 14 | 5 | -1 | -10 | 3 | x | x
O=P1(NCCCn2cc[n+](Cc3nc4ccccc4[nH]3)c2)C=C(c2ccccc2)OC(c2ccccc2)=C1 | -1 | 2 | -13 | -2 | -16 | -4 | x | x
Cc1ccc(NP(=O)(Oc2ccccc2)Oc2ccccc2)cc1 | -2 | x | x | 0 | x | x | x | x
COC(=O)C1=C(c2cc3ccccc3s2)C[C@@H]2CC[C@H]1N2C(=O)NCC1CC1 | -1 | 39 | -2 | 2 | -6 | x | x | x
O=C1NC(=O)N(c2ccccc2)C(=O)/C1=C\C=C\c1ccccc1 | 7 | 78* | 3 | 5 | 60 | 13 | 11 | x
Cc1ncc2n1-c1ccc(Cl)cc1C(c1ccccc1F)=NC2 | 1 | 51* | x | -2 | x | x | 14 | x
C=C(C)[C@@]12OC3(c4ccccc4)O[C@@H]1C1[C@@H]4O[C@]4(CO)[C@@H](O)[C@]4(O)C(=O)C(C)=C[C@H]4[C@@]1(O3)[C@H](C)[C@H]2OC(=O)/C=C/C=C/c1ccccc1 (some centres not stated) | 2 | 77* | 30 | 2 | 6 | 3 | 12 | x
NCCc1ccc(OCc2ccccc2)c(OCc2ccccc2)c1 | 1 | 92* | x | 8 | 106* | 9 | 24 | x
O=C(O)c1ccccc1NC(=O)N1C[C@H]2C[C@@H](C1)c1cccc(=O)n1C2 | 1 | -6 | 2 | 0 | 16 | -3 | x | x
C[C@H]1[C@@H](c2ccccc2)O[C@@H](c2ccccc2Br)N1C | 1 | 10 | 0 | 0 | -1 | -4 | x | x
O=c1[nH]c(O)c(N=Nc2ccc3c(c2)OCCO3)c(=O)[nH]1 | 1 | 58* | -3 | 1 | 10 | 5 | 68* | 78*
CC(=O)OC12COC1CC(O)C1(C)C(=O)C(O)C3=C(C)C(O)CC(O)(C(OC(=O)c4ccccc4)C21)C3(C)C (configuration not stated) | -1 | x | x | 0 | x | x | x | x
COc1ccc(C2=CC(c3ccc(OC)c(OC)c3)c3c(c4ccccc4oc3=O)O2)cc1OC (configuration not stated) | 0 | 55* | 20 | 0 | 54 | 16 | 65* | 66*
COc1ccc2c(c1)C13CCN(C)C(C2)C1CCC1(C3)OCCO1 (configuration not stated) | 1 | x | x | -1 | x | x | x | x
SMILES | GRIN3A LBD mod | Mdm2-MdmX inh | SKKanGAS inh | MPTP block | CSC inhib | Beta cell apopt | Mdm2 MdmX conf | FLuc counter
O=c1c2ccccc2nc(/C=C/c2ccccc2)n1-c1ccccc1O | -3 | 53* | 18 | 1 | 90* | 3 | 24 | x
O=c1[nH]c(=S)n(-c2ccccc2Cl)c(O)c1C=NCCN1CCNCC1 | -2 | 15 | -2 | -2 | 3 | -3 | x | x
O=c1cccc2n1CC1CC2CN(CC(O)CN2CC3CC(C2)c2cccc(=O)n2C3)C1 (configuration not stated) | 0 | 4 | 1 | -1 | -2 | -7 | x | x
COc1ccc2c(c1OC)C(=O)OC2c1c(O)n(C2CCCCC2)c(=O)[nH]c1=O (configuration not stated) | 1 | 12 | -1 | -1 | -7 | -2 | x | x
CCCCCCn1c(=O)c(C(=O)Nc2ncccc2O)c(O)c2ccccc21 | 0 | 45 | 10 | 15 | 33 | x | x | x
COP(=O)(OC)/C(C=O)=N/Nc1ccc([N+](=O)[O-])cc1 | 0 | -14 | 1 | -4 | -14 | -1 | x | x
CCCCCC[N+](=O)[O-] | 2 | 15 | x | -1 | -8 | -11 | x | x
C[C@@H]1CC[C@@]2(NC1)O[C@H]1C[C@H]3[C@@H]4CC=C5C[C@@H](O)CC[C@]5(C)[C@H]4CC[C@]3(C)[C@H]1[C@@H]2C | -2 | 58* | -1 | -1 | 8 | -3 | 10 | x
CCOC(=O)c1ccc(-[n+]2c(-c3ccccc3)cc(-c3ccccc3)cc2-c2ccccc2)cc1 | -3 | 93* | 2 | x | 11 | 123* | 61* | 24
N=C1c2ccccc2CN1c1ccc(F)c([N+](=O)[O-])c1 | 1 | 53* | -4 | 1 | -8 | 3 | 30 | x
O=C(Cc1cccs1)N1Cc2ccccc2-n2nncc2C1 | x | x | x | 0 | x | x | x | x
COc1ccc(CCNC(=O)c2c(N)n(CCN3CCOCC3)c3nc4ccccc4nc23)cc1 | -1 | 76* | 50* | -2 | 42 | 1 | 8 | x
COC(=O)C1=C(c2ccc(F)cc2OCc2ccccc2)C[C@@H]2CC[C@H]1N2C(=O)NCc1ccccc1 | 6 | 14 | x | 0 | 24 | 5 | x | x
CCCCCCn1c(=O)c(C(=O)Nc2cnccn2)c(O)c2ccccc21 | -10 | 61* | 64* | 14 | 41 | 28 | 52* | 46*

Source: PubChem
